The source made the active and inactive calls. Cut-off read from the data, not from the text of the source: active = fold change mostly below about -2 (no sharp cut-off); inactive = mostly above about -1.8.
test: TERT promoter activity modulators, primary screen, cell-based, luciferase reporter, human (AID 1259240); conditions: A2780 TERT promoter luciferase reporter, 16 h; at 20 µM, fold versus average of vehicle-only wells

Fold change, inactive:
CC(C)C(NS(=O)(=O)c1cccc2nsnc12)C(=O)N1CCCCCC1 (configuration not stated) 1.11
COc1ccc(-c2nc3s/c(=C\c4ccccc4)c(=O)n3n2)cc1OC 1.68
CCS(=O)(=O)Nc1ccc(C2=NN(S(C)(=O)=O)C(c3ccco3)C2)cc1 (configuration not stated) -1.18
O=C(Cn1c(=O)c(C(F)(F)F)nc2ccccc21)N1CCCC1 -1.02
O=S(=O)(NCc1ccccn1)c1cccc2cccnc12 -1.29
CC1CCCC(NC(=O)CC(C)(C)CC2=NS(=O)(=O)c3ccccc3N2)C1C (configuration not stated) 1.01
Cc1ccc(-c2n[nH]c3c2C(c2cccc(O)c2)NC3=O)cc1 (configuration not stated) -1.62
COc1cc(-c2nc3sccn3c2Nc2ccc(OC)c(OC)c2)ccc1O -1.31
O=C(Cn1nc(C(F)F)cc1C1CC1)N1CCCC1 1.2
Cc1cccc(CNc2nc(N)n(-c3ccccc3)n2)c1 1.27
O=C(Cn1c(=O)oc2cc(S(=O)(=O)NC3CCCC3)ccc21)N1CCCC1 -1.19
Cc1cc(C(F)(F)F)nc(Nc2nc3ccccc3o2)n1 -1.19
Cc1ccc(CNc2nnc(Cc3ccncc3)c3ccccc23)cc1 -1.59
CCOc1ccc(S(=O)(=O)n2c(C)nc3ccccc32)cc1 -1.6
COc1nc(OCCNS(=O)(=O)c2ccc(C)cc2)nc(N(C)C)n1 -1.19

Fold change, active:
Cn1c(SCc2nc(-c3ccccc3)no2)nnc1-c1ccco1 -2.04

outcome, inactive:
CCOC(=O)C(C)Sc1nnc(-c2c[nH]c3ccccc23)n1CC (configuration not stated)
